# Results as given in article PMC11062922 (Nature Chemical Biology, 2023).
# Like-named read-outs stand apart in the source and are kept apart here.
# Columns and labels:
# Parameters in all cases: species or system human, MV4-11 + K-562 + COLO205 + SK-N-BE2 + OVCAR-8
# CAMK2B = conditions: read-out: apparent Kd, compound concentrations: 100 nM and 1000 nM (sheet 'Samples'), n = 1
# CAMK2D = conditions: read-out: apparent Kd; compound concentrations: 100 nM and 1000 nM (sheet 'Samples'), CATDS: 0.25731079955705399; n = 1
# CDK10 = conditions: read-out: apparent Kd; compound concentrations: 100 nM and 1000 nM (sheet 'Samples'), CATDS: 0.15001944527595701; n = 1
# FN3K = conditions: read-out: apparent Kd; compound concentrations: 100 nM and 1000 nM (sheet 'Samples'), CATDS: 0.12433120780871; n = 1
# ICK = conditions: read-out: apparent Kd; compound concentrations: 100 nM and 1000 nM (sheet 'Samples'), CATDS: 0.14025095323079101; n = 1
# MAPK1 = conditions: read-out: apparent Kd; compound concentrations: 100 nM and 1000 nM (sheet 'Samples'), CATDS: 0.154787589884953; n = 1
# EGFR = conditions: read-out: apparent Kd; compound concentrations: 100 nM and 1000 nM (sheet 'Samples'), CATDS: 0.186882259763333; n = 1
# FN3KRP = conditions: read-out: apparent Kd; compound concentrations: 100 nM and 1000 nM (sheet 'Samples'), CATDS: 0.322807069227038; n = 1
# NQO2 = conditions: read-out: apparent Kd; compound concentrations: 100 nM and 1000 nM (sheet 'Samples'), CATDS: 0.51408272608471794; n = 1
# CDC42 = conditions: read-out: apparent Kd, n = 1
# CDK7 = conditions: read-out: apparent Kd; compound concentrations:100 nM and 1000 nM (sheet 'Samples'); n = 1
# ERCC2 = conditions: read-out: apparent Kd; compound concentrations:100 nM and 1000 nM (sheet 'Samples'); n = 1
# FER = conditions: read-out: apparent Kd; compound concentrations:100 nM and 1000 nM (sheet 'Samples'); n = 1
# GAK = conditions: read-out: apparent Kd; compound concentrations:100 nM and 1000 nM (sheet 'Samples'); n = 1
# HSP90B1 = conditions: read-out: apparent Kd; compound concentrations:100 nM and 1000 nM (sheet 'Samples'); n = 1
# TNK2 = conditions: read-out: apparent Kd, n = 1
# CDC42BPG = conditions: read-out: apparent Kd, compound concentrations: 100 nM and 1000 nM (sheet 'Samples'), n = 1
# MAPK11 = conditions: read-out: apparent Kd; compound concentrations: 100 nM and 1000 nM (sheet 'Samples'), CATDS: 0.36528894613698598; n = 1
# MAPKAPK2 = conditions: read-out: apparent Kd; compound concentrations: 100 nM and 1000 nM (sheet 'Samples'), CATDS: 0.21813918573992899; n = 1
# CDK6 = conditions: read-out: apparent Kd; compound concentrations: 100 nM and 1000 nM (sheet 'Samples'), CATDS: 0.35899533679328099; n = 1
# MAP2K1 = conditions: read-out: apparent Kd; compound concentrations: 100 nM and 1000 nM (sheet 'Samples'), CATDS: 0.31550250727948498; n = 1
# FLT4 = conditions: read-out: apparent Kd; compound concentrations: 100 nM and 1000 nM (sheet 'Samples'), CATDS: 0.57222186491760196; n = 1
# PLK1 = conditions: read-out: apparent Kd; compound concentrations: 100 nM and 1000 nM (sheet 'Samples'), CATDS: 0.18184890704530299; n = 1
# RIPK2 = conditions: read-out: apparent Kd; compound concentrations: 100 nM and 1000 nM (sheet 'Samples'), CATDS: 0.227728306624736; n = 1
# CDC42BPA = conditions: read-out: apparent Kd; compound concentrations: 100 nM and 1000 nM (sheet 'Samples'), CATDS: 4.4382649306469998E-2; n = 1
# CDC42BPB = conditions: read-out: apparent Kd; compound concentrations: 100 nM and 1000 nM (sheet 'Samples'), CATDS: 5.2868246392704099E-2; n = 1
# CDC7 = conditions: read-out: apparent Kd; compound concentrations: 100 nM and 1000 nM (sheet 'Samples'), CATDS: 6.9489626335847196E-2; n = 1
# CLK4 = conditions: read-out: apparent Kd; compound concentrations: 100 nM and 1000 nM (sheet 'Samples'), CATDS: 5.9316803085408598E-2; n = 1
# GSK3A = conditions: read-out: apparent Kd; compound concentrations: 100 nM and 1000 nM (sheet 'Samples'), CATDS: 0.14981802566128199; n = 1
# GSK3B = conditions: read-out: apparent Kd; compound concentrations: 100 nM and 1000 nM (sheet 'Samples'), CATDS: 0.15901528532749901; n = 1
# LATS1 = conditions: read-out: apparent Kd; compound concentrations: 100 nM and 1000 nM (sheet 'Samples'), CATDS: 0.14331063333654301; n = 1
# NQO1 = conditions: read-out: apparent Kd; compound concentrations: 100 nM and 1000 nM (sheet 'Samples'), CATDS: 4.4968257492060203E-2; n = 1
# PKN1 = conditions: read-out: apparent Kd; compound concentrations: 100 nM and 1000 nM (sheet 'Samples'), CATDS: 5.3241919532380499E-2; n = 1
# PKN2 = conditions: read-out: apparent Kd; compound concentrations: 100 nM and 1000 nM (sheet 'Samples'), CATDS: 0.153152330435843; n = 1
# PKN3 = conditions: read-out: apparent Kd; compound concentrations: 100 nM and 1000 nM (sheet 'Samples'), CATDS: 4.6811653986635102E-2; n = 1
# ROCK1 = conditions: read-out: apparent Kd; compound concentrations: 100 nM and 1000 nM (sheet 'Samples'), CATDS: 5.1294364781544602E-2; n = 1
# ROCK2 = conditions: read-out: apparent Kd; compound concentrations: 100 nM and 1000 nM (sheet 'Samples'), CATDS: 6.2443237217646497E-2; n = 1
# RPS6KA5 = conditions: read-out: apparent Kd; compound concentrations: 100 nM and 1000 nM (sheet 'Samples'), CATDS: 4.9211147170022597E-2; n = 1
# RPS6KB1 = conditions: read-out: apparent Kd; compound concentrations: 100 nM and 1000 nM (sheet 'Samples'), CATDS: 0.131217569210515; n = 1
# [1] = compound concentrations:100 nM and 1000 nM (sheet 'Samples')
structure (smiles),measurement,setting,value
Cn1cc(C2=C(N3CCOCC3)C(=O)NC2=O)c2ccccc21 [RO3303031-000],potency estimated from few doses,CAMK2B; CATDS: 0.26217327719794398,0.327 µM
same,potency estimated from few doses,CAMK2D,0.336 µM
same,potency estimated from few doses,CDK10,0.957 µM
same,potency estimated from few doses,FN3K,1.62 µM
same,potency estimated from few doses,ICK,1.14 µM
same,potency estimated from few doses,MAPK1,0.887 µM
CS(=O)(=O)CCNCc1cc(-c2cc3c(Nc4ccc(OCc5cccc(F)c5)c(Cl)c4)ncnc3s2)cs1 [GSK300014A],potency estimated from few doses,CAMK2B; CATDS: 0.17838032280045099,0.575 µM
same,potency estimated from few doses,EGFR,0.481 µM
same,potency estimated from few doses,FN3KRP,0.112 µM
same,potency estimated from few doses,NQO2,0.0486 µM
Cc1ccc2c(-c3ccnc(Nc4ccc(C(F)(F)F)cc4)n3)cnn2n1 [GW819776X],potency estimated from few doses,CDC42; [1],1.65 µM
same,potency estimated from few doses,CDK7,1.75 µM
same,potency estimated from few doses,ERCC2,0.898 µM
same,potency estimated from few doses,FER,1.18 µM
same,potency estimated from few doses,GAK,1.4 µM
same,potency estimated from few doses,HSP90B1,0.0999 µM
same,potency estimated from few doses,TNK2; [1],1.05 µM
Nc1c(C(=O)c2cccc(CCS(N)(=O)=O)c2)cnn1-c1ccc(F)cc1 [RO1162009-000],potency estimated from few doses,CDC42BPG; CATDS: 0.22426146716058901,1.25 µM
same,potency estimated from few doses,MAPK11,0.5 µM
same,potency estimated from few doses,MAPKAPK2,1.34 µM
same,potency estimated from few doses,"TNK2; compound concentrations: 100 nM and 1000 nM (sheet 'Samples'), CATDS: 0.23701561839687901",1.1 µM
CCn1c(-c2ccccn2)nc2cnccc21 [SB-736398],potency estimated from few doses,"CDC42; compound concentrations: 100 nM and 1000 nM (sheet 'Samples'), CATDS: 0.328417840290395",1.93 µM
same,potency estimated from few doses,CDK6,1.63 µM
same,potency estimated from few doses,MAP2K1,2.1 µM
COc1cc2nccc(Nc3ccc(OCc4ccc(NC(C)=O)cc4)cc3)c2cc1OC.Cl [GW440135A],potency estimated from few doses,CDC42BPG; CATDS: 0.22924434609497199,1.07 µM
same,potency estimated from few doses,FLT4,0.185 µM
same,potency estimated from few doses,PLK1,2.13 µM
same,potency estimated from few doses,RIPK2,1.09 µM
Nc1nonc1-c1nc2cnccc2n1C1CCCCC1 [SB-734117],potency estimated from few doses,CDC42BPA,2 µM
same,potency estimated from few doses,CDC42BPB,1 µM
same,potency estimated from few doses,CDC7,0.446 µM
same,potency estimated from few doses,CLK4,0.693 µM
same,potency estimated from few doses,GSK3A,0.0918 µM
same,potency estimated from few doses,GSK3B,0.0833 µM
same,potency estimated from few doses,LATS1,0.0988 µM
same,potency estimated from few doses,NQO1,1.88 µM
same,potency estimated from few doses,PKN1,0.977 µM
same,potency estimated from few doses,PKN2,0.0885 µM
same,potency estimated from few doses,PKN3,1.58 µM
same,potency estimated from few doses,ROCK1,1.11 µM
same,potency estimated from few doses,ROCK2,0.596 µM
same,potency estimated from few doses,RPS6KA5,1.3 µM
same,potency estimated from few doses,RPS6KB1,0.115 µM
